Data: PubChem BioAssay (NCATS)
Inconclusive results are not listed. Unmarked numbers belong to inactive results. The source made the active and inactive calls. Calls follow the shape of the dose curve; as a rule, active = well fitted curve in the direction sought with a large enough effect; inconclusive = small, poorly fitted or top-dose-only effect, or another doubt; inactive = no such curve, though single readings can be large; an effect the other way counts as inactive or inconclusive. Where a SMILES comes first, the peptide text is derived from it. [ ]: non-standard residue; d: D form. PhLac = O=C(O)[CH](O)Cc1ccccc1; NMeV = CN[CH](C(=O)O)C(C)C

Assay: Primary qHTS for inhibitors of nuclear receptor binding SET domain protein 2 (NSD2) in an isogenic RCH-ACV NSD2 p.E1099K mutant (9B) (AID 1645876)
Settings: RCH-ACV NSD2 E1099K (9B) viability, CellTiter-Glo, 72 h; series mostly up to 44.9 µM; activity change, negative = viability loss: at the top concentration
% is scaled to controls: 0 for no effect and ±100 for the full control effect.
Also: nearly all actives have a fitted effect of over 70% in size.

SMILES | outcome | activity change, negative = viability loss | Potency
CC(C)CC(=O)n1cc(C(N)=O)c(=O)cc1C(O)c1ccccc1 (stereo not given) | inactive |  | 
CC(=O)NC(CCC(=O)O)C(=O)NCCc1ccc(O)cc1 (stereo not given) |  | 4.62% | 
CCN[C@@H]1C[C@H](N)[C@@H](O[C@H]2OC(CN)=CC[C@H]2N)[C@H](O)[C@H]1O[C@H]1OC[C@](C)(O)[C@H](NC)[C@H]1O |  |  | inactive
CCCC(N[C@@H](C)C(=O)N1[C@H](C(=O)O)C[C@@H]2CCCC[C@@H]21)C(=O)OCC (stereo not given in full) | inactive |  | 
C=CC(C)(C)O[C@@H]1O[C@H](CO[C@@H]2OC[C@](O)(CO)[C@H]2O)[C@@H](O)[C@H](O)[C@H]1O |  | -0.424% | 
CC(C)=CC/C=C(/C)[C@H]1CC[C@]2(C)[C@@H]1[C@H](O)CC1[C@@]3(C)CC[C@H](O)C(C)(C)[C@@H]3[C@@H](O[C@@H]3O[C@H](CO)[C@@H](O)[C@H](O)[C@H]3O[C@@H]3O[C@@H](C)[C@H](O)[C@@H](O)[C@H]3O)C[C@]12C (stereo not given in full) |  | -0.262% [at 17.3 µM] | 
C/C=C(/C)C(=O)O[C@H]1C=C(C)C[C@H](OC(=O)c2ccc(O)cc2)C2[C@](O)(C(C)C)CC[C@@]21C (stereo not given in full) |  | 0.0466% [at 17.3 µM] | 
C[C@@H]1O[C@@H](O[C@@H]2[C@@H](O)[C@@H](O)[C@H](O[C@@H]3[C@@H](O)[C@@H](O[C@]4(CO)O[C@H](CO)[C@@H](O)[C@@H]4OC(=O)/C=C/c4ccc(O)cc4)O[C@H](CO)[C@H]3OC(=O)/C=C/c3ccc(O)cc3)O[C@H]2C)[C@H](O)[C@H](O)[C@H]1O | inactive [at 9.23 µM] |  | 
O=C(/C=C/c1ccc(O)cc1)OCC1=C[C@@H](O)[C@@H]2C=CO[C@@H](O[C@@H]3O[C@H](CO)[C@@H](O)[C@H](O)[C@H]3O)[C@H]12 |  | 4.25% [at 17.3 µM] | 
C=CC(C)(O)CC/C=C(\C)C(=O)OCC1OC(OC2CCC3(C)C(CCC4(C)C3CC=C3C5CC(C)(C)C(O)CC5(C(=O)O)CCC34C)C2(C)C)C(O)C(OC2OC(CO)C(O)C(OC3OC(CO)C(O)C(OC4OC(COC5OC(CO)C(O)C(O)C5O)C(O)C(O)C4O)C3O)C2O)C1O (stereo not given) | inactive [at 9.23 µM] |  | 
CC(=O)N[C@H]1[C@H](O[C@H]2CC[C@@]3(C)C(CC[C@]4(C)C3CC=C3C5CC(C)(C)CC[C@]5(C(=O)O)[C@H](O[C@@H]5O[C@H](CO)[C@@H](O)[C@H](O)[C@H]5O)C[C@]34C)C2(C)C)O[C@H](CO[C@@H]2OC[C@H](O)[C@H](O)[C@H]2O[C@@H]2OC[C@@H](O)[C@H](O)[C@H]2O)[C@@H](O)[C@@H]1O (stereo not given in full) |  | -9.03% [at 9.23 µM] | 
CC[C@H]1OC(=O)[C@H](C)[C@@H](O[C@H]2C[C@@](C)(OC)[C@@H](O)[C@H](C)O2)[C@H](C)[C@@H](O[C@@H]2O[C@H](C)C[C@H](N(C)C)[C@H]2O)[C@@](C)(O)C[C@@H](C)[C@@H]2N[C@@H](COCCOC)OC([C@H]2C)[C@]1(C)O |  | -9.66% | 
CC1=CC(=O)CC(C)(C)C1CCC(C)OC1OC(COC(=O)c2cc(O)c(O)c(O)c2)C(O)C(O)C1O (stereo not given) | inactive [at 17.3 µM] |  | 
CC1NC(=O)CNC(=O)C(C(C)C)NC(=O)C2CCCN2C(=O)C(C(C)C)NC(=O)C(Cc2c[nH]c3ccccc23)NC1=O (stereo not given) (cyclo(GAWVPV); configuration not given here) |  | 3.85% [at 17.3 µM] | 
COC(=O)C1=CO[C@@H](O[C@@H]2O[C@H](CO)[C@@H](O)[C@H](O)[C@H]2O)[C@@H]2[C@@](C)(O)[C@@H](O)C[C@]12O | inactive [at 17.3 µM] |  | 
NC(=O)c1ccc(OCC2NC(=O)C3CCCN3C2=O)cc1 (stereo not given) |  | -7.28% | 
c1ccc(Cc2ncc3c(n2)CCNCC3)cc1 |  | -10.2% | 

Assay: Primary qHTS for inhibitors of nuclear receptor binding SET domain protein 2 (NSD2) in an RCH-ACV wild type WT cells (2C) (AID 1645877)
Settings: RCH-ACV (leukaemia line) NSD2 WT (2C) viability, CellTiter-Glo, 72 h; series mostly up to 44.9 µM; activity change, negative = cell killing: at the top concentration

SMILES | outcome | activity change, negative = cell killing
C[C@H]1[C@H](C)CC[C@]2(C(=O)O)CC[C@]3(C(=O)O)C(=CCC4[C@@]5(C)CC[C@H](O[C@@H]6O[C@H](C)[C@@H](O)[C@H](O)[C@H]6O)C(C)(C)C5CC[C@]43C)[C@H]12 (stereo not given in full) | inactive [at 17.3 µM] | 
CN1C(=O)c2ccccc2-n2c(nc3ccccc3c2=O)/C1=C/c1ccccc1 |  | -5.09%
CC(=O)OC[C@@]12[C@H](O)C[C@@H](C)[C@]3(C[C@@H](c4ccoc4)OC3=O)[C@H]1C[C@H](O)C[C@]21CO1 |  | -7.93% [at 17.3 µM]
COC1CC(=O)CCC(C)OC(=O)CC1O (stereo not given) |  | 0.151%
O=c1ccn(C2OC(CO)C(O)C2O)c(=O)[nH]1 (stereo not given) |  | 0.606%
CC(C)C(C(=O)N1CCCC1C(=O)O)N(C)C(=O)C(O)Cc1ccccc1 (stereo not given) (H-[PhLac]-[NMeV]-Pro-OH; configuration not given here) |  | 3.18%
COc1ccc2c(c1)O[C@H](O[C@@H]1O[C@H](CO)[C@@H](O)[C@H](O)[C@H]1O)C(=O)N2 | inactive | 
CC(=O)O[C@@H]1[C@@H](OC(=O)/C=C/c2ccccc2)[C@H](C)O[C@@H](O[C@H]2[C@@H]3C=CO[C@@H](O[C@@H]4O[C@H](CO)[C@@H](O)[C@H](O)[C@H]4O)[C@@H]3[C@@]3(CO)O[C@@H]23)[C@@H]1OC(C)=O | inactive [at 17.3 µM] | 
